Source: ChEMBL document CHEMBL3433997, “St. Jude Leishmania screening dataset” (2016)

Legend:
Format in all cases: functional
[1] = biological target: Solute carrier family 2, facilitated glucose transporter member 1 (Homo sapiens) (UniProt P11166); test: ST_JUDE_LEISH: Cytotoxicity at 2uM final concentration against transgenic Leishmania Mexicana promastigotes LmGLUT1 that are glucose transport deficient and complemented with the human glucose transporter GLUT1. Activity is measured by DNA content using SYBR green in vitro
[2] = biological target: Hexose transporter 1 (Plasmodium falciparum) (UniProt O97467); test: ST_JUDE_LEISH: Cytotoxicity at 2uM final concentration against transgenic Leishmania Mexicana promastigotes LmPfHT that are glucose transport deficient and complemented with the Plasmodium falciparum hexose transporter. Activity is measured by DNA content using SYBR green in vitro
[3] = biological target: Glucose transporter (Leishmania mexicana) (UniProt O61059); test: ST_JUDE_LEISH: Cytotoxicity at 2uM final concentration against transgenic Leishmania Mexicana promastigotes LmGT2 that are glucose transport deficient and complemented with the L. Mexicana glucose transporter 2. Activity is measured by DNA content using SYBR green in vitro

Chain of Solute carrier family 2, facilitated glucose transporter member 1 (Homo sapiens) (P11166 whole entry): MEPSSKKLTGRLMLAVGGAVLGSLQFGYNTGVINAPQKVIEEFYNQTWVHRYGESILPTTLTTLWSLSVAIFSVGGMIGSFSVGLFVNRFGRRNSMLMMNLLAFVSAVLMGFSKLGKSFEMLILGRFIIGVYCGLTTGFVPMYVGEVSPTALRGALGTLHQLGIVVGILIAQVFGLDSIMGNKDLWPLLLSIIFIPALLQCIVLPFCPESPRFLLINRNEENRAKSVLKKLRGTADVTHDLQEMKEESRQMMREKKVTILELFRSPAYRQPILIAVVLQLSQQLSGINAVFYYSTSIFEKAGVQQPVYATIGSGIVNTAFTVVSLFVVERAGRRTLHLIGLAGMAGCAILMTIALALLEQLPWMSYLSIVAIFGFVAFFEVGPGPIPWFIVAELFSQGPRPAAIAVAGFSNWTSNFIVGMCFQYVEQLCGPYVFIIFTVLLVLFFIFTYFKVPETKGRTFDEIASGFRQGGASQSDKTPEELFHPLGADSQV

Row | SMILES | inhibition [1] | inhibition [2] | inhibition [3]
1 | CC[C@H]1CN2CC[C@H]1C[C@H]2[C@H](O)c1cc(-c2ccc(Cl)c(Cl)c2)nc2ccc(OC)cc12 | 12.6% | 9.65% | 9.4%
2 | COc1ccc(CC(C)NCC(O)c2ccc(Cl)c(Cl)c2)cc1 (stereo not given) | 0.41% | -0.07% | -2.6%
3 | CCCCNC(c1ccc(Cl)cc1)C(O)c1ccc(Cl)cc1 (stereo not given) | 8.3% | 8.45% | 9.91%
4 | Cc1ccc(CC(C)NCC(O)c2cccc(Cl)c2)cc1F (stereo not given) | 9.84% | 9.76% | 9.69%
5 | CNCCN(C)C(=O)Oc1c(Cl)c(C)nc(C)c1-c1ccc(Oc2ccc(OC(F)(F)F)cc2)cc1 | 4.11% | 4.04% | 4.28%
